# Screening data as filed in PubChem.
# Compounds with a hit are over-represented: about 7.5% of the library has one in this group of screens.
# Luc counter – Counterscreen for Luciferase (Kinase-Glo TM) Inhibition. Kinase-Glo luciferase, ATP luminescence, 8 min. Potency, µM (doses to about 38.3 µM), inactives show at the top dose activity change, negative = inhibition, actives largely listed as inhibitors. 200,000 tested, 0.28% active. AID 1379, 2008; note: % is set by controls: 0 for no effect and ±100 for the full control effect; nearly all actives have a fitted effect of over 60% in size
#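 Compound is pinned into ATP-containing buffer (10 uM ATP, imidazole pH 7.2, 7 mM MgCl2). Kinase-Glo luciferase reagent is then added. Light output is recorded following an 8-min room-temperature incubation.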
# SMN2 splice up – qHTS Assay for Enhancers of SMN2 Splice Variant Expression | HEK293 SMN2-luciferase splicing reporter, luminescence, 30-36 h | 210,000 tested, 2.8% active | Potency, µM (titrated, usually from 46.1 µM), without a hit: at the highest dose activity change, positive = activation, hits mostly activators | AID 1458, 2008; note: % of control where 0% means no effect; nearly all actives have a fitted effect of over 55% in size
#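 qHTS luciferase splicing reporter: luminescence rises when SMN2 exon 7 is included in transfected HEK293 cells. Compound exposure lasted 30-36 h at 37C, with 4.5 mM final sodium butyrate as control, followed by a ONE-Glo read.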
# FLuc modulator – qHTS profiling assay for firefly luciferase inhibitor/activator using purifed enzyme and Km concentrations of substrates (counterscreen for miR-21 project); Luciferin 4-monooxygenase (Photinus pyralis), P08659; purified FLuc, Km substrates, luminescence inhibition; Potency, µM (highest dose often 57.5 µM), for inactives: at the highest dose activity change, negative = inhibition, most hits filed as inhibitors; 360,000 tested, 6.9% active;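 note: plate controls were vehicle for no effect and reference inhibitor for full effect; nearly all actives have a fitted effect of over 55% in size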
# Target sequence (P08659 whole entry, looked up): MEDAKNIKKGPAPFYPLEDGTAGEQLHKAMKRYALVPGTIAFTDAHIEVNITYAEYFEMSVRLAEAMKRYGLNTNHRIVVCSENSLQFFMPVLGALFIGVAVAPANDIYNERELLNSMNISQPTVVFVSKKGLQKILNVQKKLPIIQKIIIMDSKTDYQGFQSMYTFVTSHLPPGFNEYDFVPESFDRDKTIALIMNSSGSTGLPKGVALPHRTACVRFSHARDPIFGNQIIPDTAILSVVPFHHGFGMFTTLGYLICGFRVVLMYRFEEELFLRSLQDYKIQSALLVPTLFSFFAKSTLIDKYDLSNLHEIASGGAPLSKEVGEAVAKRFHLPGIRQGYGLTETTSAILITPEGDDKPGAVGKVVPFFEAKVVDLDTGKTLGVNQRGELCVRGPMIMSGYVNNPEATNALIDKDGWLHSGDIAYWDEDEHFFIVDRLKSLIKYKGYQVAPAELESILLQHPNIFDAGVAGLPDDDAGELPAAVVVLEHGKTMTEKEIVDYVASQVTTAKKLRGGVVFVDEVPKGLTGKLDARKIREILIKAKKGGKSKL
#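 Biochemical qHTS of compounds, final roughly 60 µM downward over six points, against 10 nM purified firefly luciferase using Km concentrations of substrates (10 uM D-luciferin, 10 uM ATP) in Tris acetate pH 7.5 buffer; luminescence output.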
# NPC1 promoter act – qHTS Assay for NPC1 Promoter Activators. Huh7 NPC1 promoter luciferase reporter, 24 h. Potency, µM (doses to about 9.22 µM), for inactives: at the highest dose activation, usual class: activators. 320,000 tested, 2.4% active; note: % of control where 0% means no effect; nearly all actives have a fitted effect of over 60% in size
#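 Huh7 cells stably carrying NPC1 promoter–luciferase, plated in Opti-MEM with 10% FBS for 2 h, were exposed to compound in DMSO for 24 h at 37 °C; luciferase reagent was added for 10 min and luminescence read.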
# ELG1 genotoxic – qHTS screen for small molecules that induce genotoxicity in human embryonic kidney (HEK293T) cells expressing luciferase-tagged ELG1. HEK293T ELG1-luciferase reporter, luminescence, 16 h. Potency, µM (top dose mostly 46 µM), for inactives: top-dose activity change, positive = activation, actives largely listed as activators. 330,000 tested, 1.3% active. AID 504466, 2011; note: % of control where 0% means no effect; nearly all actives have a fitted effect of over 60% in size
#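 Screening used a luciferase reporter fused to human ELG1 in HEK293T cells. Luminescence was read on a CCD plate imager after 16 hr exposure and 30 min ONE-Glo incubation.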
# Rab9 promoter act – qHTS Assay for Rab9 Promoter Activators; 320,000 tested, 2.8% active; Huh7 Rab9 promoter-luciferase reporter, luminescence, 24 h; Potency, µM (titrated, usually from 9.22 µM), inactives show at the top dose activation, negative = inhibition, most hits filed as activators; note: % of control where 0% means no effect; nearly all actives have a fitted effect of over 60% in size
#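 Luminescence read-out: Huh7 cells stably expressing Rab9-luciferase, treated 24 h with compound at 37 °C, then lysed with luciferase reagent for 10 min at ambient before reading.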
# An asterisk follows results filed as active; ? = inconclusive; nt = no result shown; [ ] = dose if it differs, or a comment. Calls come from the whole dose curve; as a rule, active = well fitted curve in the direction sought with a large enough effect; inconclusive = small, poorly fitted or top-dose-only effect, or another doubt; inactive = no such curve, though single readings can be large; an effect the other way counts as inactive or inconclusive. Potency is the fitted concentration of half-maximal effect.
SMILES,Luc counter,SMN2 splice up,FLuc modulator,NPC1 promoter act,ELG1 genotoxic,Rab9 promoter act
CC(=O)c1cccc(N=Cc2c(O)c3ccccc3oc2=O)c1,nt,nt,1.7µM*,-5%,2%,-1%
CCOC(=O)C(CC(=O)c1ccccc1)CC(=O)c1ccccc1,nt,nt,13µM*,?,17%,23%
COC(=O)N/N=C/c1cc(C)n(-c2ccccc2)c1C,-1%,-1%[1.84 µM],8.5µM*,25%,?,?
Cc1ccccc1OCC(=O)Nc1cccc2nsnc12,-4%,29%,?,-2%,17%,0%
CCCCn1c(=O)[nH]c(=O)c2c(C(=O)OCC)cc(-c3ccc(OC(F)F)cc3)nc21,-2%,12%,-1%,2%,?,-11%
CC(C)(C)c1ccc(C(=O)NCc2ccccc2)cc1,3%,nt,11µM*,23%,17%,6.3µM*
Cc1ccc(S(=O)(=O)CCC(=O)OC(C)C(=O)c2c(C)[nH]c3ccccc23)cc1 (stereo not drawn),1%,-9%,3%,-1%,-4%,3%
COC(=O)/C=C1/SC(=NC(=O)c2ccc(OC)cc2)NC1=O,nt,nt,27µM*,0%,3%,1%
Cc1cccc(N2CCN(C(=O)c3cc(C)oc3C)CC2C)c1 (stereo not drawn),4%,-7%,1%,-4%,-8%,-1%
O=C(NC1CCCCC1)N1CCc2ccccc21,-5%,13µM*,19µM*,?,15µM*,?
O=C(NNC(=O)c1ccccc1O)c1ccc(Br)cc1,nt,nt,12µM*,?,26%,?
COc1cccc(OC)c1C(=O)Nc1cccc(-c2nc3ccccc3[nH]2)c1,-6%,nt,-2%,-2%,-1%,-2%
O=C(COC(=O)c1ccco1)Nc1ccccc1,-3%,12%,?,-2%,-1%,-4%
COc1ccc2cc(CCOC3CCCCO3)ncc2c1 (stereo not drawn),nt,nt,2.7µM*,0.32µM*,?,0.5µM*
C[C@H](CO)N1C[C@H](C)[C@@H](CN(C)C(=O)Nc2ccc(C(F)(F)F)cc2)Oc2ccc(NC(=O)Cc3ccccc3)cc2C1=O,nt,nt,nt,nt,-1%,nt
O=C(O)CCC(=O)Nc1nc2ccccc2s1,15%,-10%,-13%,-5%,0%,-4%
Cc1ccc(/C=C2\Oc3c(ccc(O)c3CN3CCN(C)CC3)C2=O)cc1,-8%,-2%,?,-1%,8%,-4%
O=C(Nc1ccccc1C(=O)OCc1cc(=O)n2nc(C3CC3)sc2n1)c1cccc(F)c1,nt,nt,-1%,nt,nt,nt
O=C(COc1ccc(Cl)cc1Br)NC1CC1,nt,nt,13µM*,?,10%,28%
CCc1ccc(N(C(=O)CCC(=O)Nc2cc(C)on2)C(C(=O)NC(C)(C)C)c2ccc(OC)cc2)cc1 (stereo not drawn),nt,nt,24µM*,2%,-7%,-2%
O=C(Nc1ccccc1F)c1ccc2c(Cl)c3c(nc2c1)CCC3,nt,?,0.15µM*,nt,nt,nt
CNS(=O)(=O)c1ccc(NC(=O)c2ccc(Cl)cc2Cl)cc1,11%,-9%,-13%,-4%,0%,3%
S=c1[nH]nc(-c2cc(-c3ccccc3)n[nH]2)n1/N=C/c1ccc(Br)s1,nt,nt,-3%,-2%,1%,-6%
COc1ccc(CN(CC(=O)NCc2ccc(F)cc2)C(=O)CCC(=O)Nc2cc(C)ccn2)cc1,nt,nt,2%,1%,-5%,-4%
COCCNC(=O)Cn1nc(-c2ccc(C)cc2)c2ccccc2c1=O,nt,-4%,-2%,-4%,2%,4%
Cc1noc(C)c1COc1cccc(C(=O)Nc2ccc3c(c2)OCO3)c1,-8%,26%,?,5%,25%,17%
Cc1ccc(NC(=O)c2ccc3c(c2)OCCO3)cc1C,nt,nt,0.27µM*,0.63µM*,?,0.32µM*
